Assay results: the supplement of paper PMC6555819

Tests used:
Assay in all cases: PBM binding z-score (relative to random genomic background probes); higher = stronger binding; sequences stand for … in GC…GCGATTGACAGCGTAGAATGAAGG
[1] = test system: PPARg:RXRa DBDmut IVT, anti-RXR (DBD mutation: RXRa K156A/R161A, NR concentration 270 nM, RXRa partner concentration 90 nM)
How it was run: (§1)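 Binding z-scores take random background probes as their reference. They come from custom Agilent 4×180K protein-binding microarrays incubated 1 h with ligand-free nuclear receptor dimers, with antibodies against each partner (one per run) detecting binding. Scanned fluorescence was regression-normalized.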

[2] = test system: PPARg:RXRa IVT, anti-PPARg (NR concentration 270 nM, RXRa partner concentration 90 nM)
How it was run: as §1

[3] = test system: PPARg DBDmut:RXRa IVT, anti-PPARg (DBD mutation: PPARg1 K132A/R137A, NR concentration 270 nM, RXRa partner concentration 90 nM)
How it was run: as §1

[4] = test system: PPARg DBDmut IVT, anti-PPARg (DBD mutation: PPARg1 K132A/R137A, NR concentration 270 nM)
How it was run: as §1

[5] = test system: PPARg homodimer (NR concentration 180 nM)
How it was run: as §1

[6] = test system: PXR:RXRa (NR concentration 270 nM, RXRa partner concentration 90 nM)
How it was run: as §1

[7] = test system: PXR homodimer (NR concentration 270 nM)
How it was run: as §1

[8] = test system: RARa:RXR (NR concentration 270 nM, RXRa partner concentration 90 nM)
How it was run: as §1

[9] = test system: RARa homodimer (NR concentration 270 nM)
How it was run: as §1

[10] = test system: RARb:RXRa (NR concentration 270 nM, RXRa partner concentration 90 nM)
How it was run: as §1

Sequence	PBM binding z-score [1]	PBM binding z-score [2]	PBM binding z-score [3]	PBM binding z-score [4]	PBM binding z-score [5]	PBM binding z-score [6]	PBM binding z-score [7]	PBM binding z-score [8]	PBM binding z-score [9]	PBM binding z-score [10]
GTACCAAGGTGAATATGTCGTTGATGAGTAGGCG	1.28	1.95	0.633	0.3	1.32	-0.126	0.282	0.44	0.46	1.22
GCTGCTCGGTCAGGTTGGTCAGCTAACGGGTACG	-0.244	-0.303	-1.15	-1.51	-0.397	-0.721	-0.841	-0.696	-0.978	1.94
ATATGTAGGTTAGCTGGGGGCATTCAGACTAGGC	6.79	6.14	4.18	5.68	1.96	4.39	1.88	2.5	1.27	2.25
TCTTGTAGATCAATAAAGGTTAAGAAAGTGCGCT	2.1	1.29	0.661	1.24	1.33	3.04	0.584	2.3	1.6	1.53
CATACAGGGTCAGCTAGGCCAGATTAGGGACGGC	1.11	1.98	0.335	-0.106	1.45	2.26	-0.138	3.04	0.588	3.91
AGAACGAGGGCACGCTGACTTGATAGCAGAGTAG	3.96	4.19	0.288	0.937	-0.0871	0.461	-0.269	0.898	-0.516	2.44
ATCTCTACGTAACAAGTTCAGTGAAAGAGAGGAC	-0.487	0.36	1.13	1.51	0.708	1.56	2.01	0.741	0.878	1.46
CCTGCTAGGTCAATGATCAGCTAAAGCAGCTCGC	4.45	3.19	-0.369	-0.701	1.17	0.559	-0.751	1.13	-0.385	3.62
TCAGACAGGAGAAGGTAACTCAGGTACGCAGTCG	2.06	-0.153	-0.44	-0.387	0.0505	0.125	-0.21	0.759	0.536	0.225
TCGAGTACGTTACCAATGGGGCATTCAGCTTTCT	0.846	-0.201	-0.329	-0.495	-0.459	0.154	-0.778	0.193	-0.477	0.0471
GCTATTAGTTGAAATGGCAACCGAATGATTCTCG	0.598	-0.104	0.641	0.526	0.501	-0.119	0.359	-0.166	0.404	-0.346
ACTTACGGTTCAACGAGGTTATAGCACGCGTATA	0.149	0.712	1.36	1.61	1.64	4.06	6.85	3.55	0.973	1.59
GCTGGTAGATCAAGGTTAAGAAAGACTAAGCTAA	-0.391	0.232	-0.0433	-0.0207	-0.421	0.348	-0.246	0.69	0.451	0.949
GTTCCAAGGTGAATAGGTCGTTGATGAGTAGGCG	2.09	2.89	-0.109	0.149	1.58	1.02	0.352	2.05	0.818	2.22
CCGAGTAGGCTATGGGGCATTCAGGCAACGGTGA	0.771	0.867	-0.695	-1.15	-0.376	-0.862	-0.647	-0.583	-0.463	-0.102
CGTCCAAGGTCAATGCTAGGTCAGTGATAGCATT	3.49	4.23	0.259	0.244	6.16	5.12	2	6.2	2.14	5.21
AATACAGGGTCACTAAGCCAGAGTAGGTACGAAT	3.03	4.56	1.91	0.89	2.06	3.23	0.477	4.15	0.677	4.17
CGTCCCAGGTCAGCAGGTCAGTGAAAGCGACGTG	1.69	2.71	-0.717	-0.861	1.2	2.16	-0.206	3.19	0.0121	4.12
ACAGACAGGTGATGAAGGTAACTTAGGCTATCAT	0.373	0.171	0.414	0.165	0.0231	-0.0368	-0.316	0.217	0.132	0.163
CCTGCTGGGCCACGAAAGGTCATTGATTCAGTGA	1.93	2.25	-0.596	-0.339	5.05	5.52	1.38	5.76	2.23	4.05
TCTTGGAGATCAAAGGTTAAGAAAGCCGAAGCCT	1.05	2.18	-0.186	-0.682	0.267	2.44	-0.521	3.89	-0.387	1.9
CCTACTGGGCCAAAAAGGTTATTGATGCCGATAA	3.45	2.94	-0.965	-0.43	0.601	0.934	0.529	1.67	0.386	1.15
ATACCAAGGTGATCGTGAGGTCGTTGACACTAAC	0.337	1.12	-0.329	0.642	1.07	3.23	1.34	2.52	0.306	1.4
TCTGCTAGGTCAGTTGGTCAGCTAACGAGCTGCC	2.77	3.08	-0.303	0.752	0.0124	0.0781	-0.754	0.864	-0.941	3.35
